Assay outcomes deposited in PubChem BioAssay by National Center for Advancing Translational Sciences (NCATS).
A selection: hits, their analogues and other compounds. The true share with any hit is near 18%.
CtBP-E1A inh: blocks the CtBP interaction with E1A. AlphaScreen GST-E1A/His-CtBP binding, 1536-well; hits give low values. activity change, % (no concentration beside the values). 0.49% of 340,000 active. AID 651724; in the data active = activity change below about -65%; inconclusive = mostly about -30% to -63%
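GST-E1A and His-tagged CtBP (125 nM each as 5X stock) were preincubated with pin-transferred compound for 2 h at 37 °C in the dark, then glutathione donor and nickel acceptor beads were added for 1 h before AlphaScreen reading.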
IL1B secr inh: inflammasome signaling inhibition, IL-1 beta readout | 4.7% of 360,000 active | activity change, % at 57.5 µM | THP-1 LPS/ATP IL-1B secretion, AlphaLISA, 16 h; hits give low values; in the data active = activity change below about -50%; inconclusive = mostly about -30% to -49%
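Secreted IL-1B measured by AlphaLISA bead assay after 16 h compound exposure of THP-1 cells; compounds (final up to 57.5 uM) added 1 h before LPS (250 ng/mL) and ATP (1.25 mM) stimulation; lower signal means less secretion.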
TDP1 inh: blocks human tyrosyl-DNA phosphodiesterase 1; Q9NUW8; recombinant TDP1, AlphaScreen DNA substrate cleavage; Potency, µM (series often up to 130 µM), inactives show top-dose activity change, negative = inhibition, usual class: inhibitors; 0.28% of 350,000 active; AID 485290; note: potency is the fitted concentration of half-maximal effect; nearly all actives have a fitted effect of over 40% in size
Target sequence (Q9NUW8 whole entry, looked up): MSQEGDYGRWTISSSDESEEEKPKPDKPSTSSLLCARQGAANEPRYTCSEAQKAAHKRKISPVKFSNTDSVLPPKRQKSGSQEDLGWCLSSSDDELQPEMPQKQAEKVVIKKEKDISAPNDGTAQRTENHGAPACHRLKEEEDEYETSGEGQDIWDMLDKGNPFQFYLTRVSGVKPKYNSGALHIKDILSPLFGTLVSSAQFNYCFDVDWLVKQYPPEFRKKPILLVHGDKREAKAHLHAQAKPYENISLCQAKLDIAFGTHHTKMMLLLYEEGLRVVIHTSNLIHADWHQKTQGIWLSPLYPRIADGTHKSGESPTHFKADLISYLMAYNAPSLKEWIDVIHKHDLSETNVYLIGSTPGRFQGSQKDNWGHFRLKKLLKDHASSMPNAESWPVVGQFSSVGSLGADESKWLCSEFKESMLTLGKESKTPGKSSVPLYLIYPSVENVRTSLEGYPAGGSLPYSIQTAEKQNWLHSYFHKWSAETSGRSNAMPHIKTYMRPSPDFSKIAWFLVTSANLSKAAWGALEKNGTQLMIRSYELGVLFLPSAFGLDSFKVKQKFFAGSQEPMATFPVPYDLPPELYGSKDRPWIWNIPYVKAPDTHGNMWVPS
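Here, a 5' biotin and 3' phosphotyrosine-FITC DNA oligonucleotide reports Tdp1 activity: intact substrate bridges AlphaScreen beads, while cleavage leaves a 3' phosphate and drops signal. All incubations at room temperature.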
DT40 TDP1 CPT: growth inhibition of DT40 Tdp1-/-;hTDP1 cells with camptothecin (screen for TDP1 inhibitors). Potency, µM (series often up to 46.2 µM), for inactives: at the highest dose activity change, negative = growth inhibition, usual class: inhibitors. 12% of 420,000 active. AID 686979. chicken DT40 Tdp1-/-;hTDP1 cells + 20 nM CPT, ATP luminescence, 48 h; note: potency is the fitted concentration of half-maximal effect; nearly all actives have a fitted effect of over 55% in size
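Chicken DT40 Tdp1-/- cells complemented with human TDP1, 400 cells/well, exposed to compounds plus 20 nM camptothecin for at least 48 h at 37 C; viability read as ATP content by CellTiter-Glo luminescence.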
Six1-Eya2 blk: Six1/Eya2 interaction inhibition | Q15475+O00167 | AlphaScreen GST-Six1/His-Eya2 binding, biochemical; hits give low values | activity change, % (no concentration beside the values) | 0.56% of 360,000 active | AID 651725; in the data active = activity change below about -65%; inconclusive = mostly about -30% to -63%
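AlphaScreen with GST-Six1 and His-Eya2 (5X mix: 250 nM and 500 nM), glutathione donor and nickel acceptor beads; buffer 50 mM Tris pH 8.0, 300 mM NaCl, 1 mM TCEP; 1 h at 37 C in the dark.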
DT40 TDP1 no CPT: qHTS for Inhibitors of human tyrosyl-DNA phosphodiesterase 1 (TDP1): qHTS in cells in absence of CPT; DT40 Tdp1-/- hTDP1 cells, no CPT, ATP luminescence, 48 h; Potency, µM (doses to about 46.2 µM), for inactives: top-dose activity change, negative = growth inhibition, most hits filed as inhibitors; 15% of 420,000 active; AID 686978, 2013; note: potency is the fitted concentration of half-maximal effect; nearly all actives have a fitted effect of over 55% in size
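Chicken DT40 Tdp1-/- cells stably complemented with human TDP1 were seeded at 400 cells/well with DMSO in place of 20 nM camptothecin. After compound pinning, cells grew at least 48 hr at 37 °C; viability read by CellTiter-Glo luminescence.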
* marks the source's active call; other numbers are inactive results; ? = inconclusive; · = not tested or not shown; [ ] = remark or other dose. Unless noted, calls come from the whole dose curve; as a rule, active = well fitted curve in the direction sought with a large enough effect; inconclusive = small, poorly fitted or top-dose-only effect, or another doubt; inactive = no such curve, though single readings can be large; an effect the other way counts as inactive or inconclusive. % is set by controls: 0 for no effect and ±100 for the full control effect.

SMILES	CtBP-E1A inh	IL1B secr inh	TDP1 inh	DT40 TDP1 CPT	Six1-Eya2 blk	DT40 TDP1 no CPT
Cc1ccc(N(CC(=O)NCc2ccccc2)S(=O)(=O)c2c(C)noc2C)cc1	2	33	11%	-18%	-3	?
Cc1ccccc1NC(=O)CN1CCCC1	-2	-2	·	-5%	1	-1%
COc1ccc(NC(=S)N/N=C2\CC(C)(C)Oc3ccc(OC)cc32)cc1	-17	-12	6%	5.8µM*	-18	4.1µM*
Cc1cc(C)nc(NC(=O)c2ccc([N+](=O)[O-])o2)n1	6	0	?	?	0	13µM*
Cc1ccc(S(=O)(=O)NCc2ccccc2)cc1C(=O)N1CC(C)CC(C)C1 (centres undefined)	21	7	-5%	?	-2	18µM*
CCCCNCC(O)(c1ccc(Cl)cc1)c1ccc(Cl)cc1	-13	-132*	3%	15µM*	6	23µM*
C[N+]1(CC(=O)OCCCC2CCCCC2)CCCC1	0	26	5%	-28%	6	21µM*
Cc1ccc(-n2ncc3c2ncn2c(C)nnc32)cc1C	16	-3	-2%	-6%	0	-12%
COc1cc(OC)c2c(-c3cccc(-c4ccc(OC(F)(F)F)cc4)c3)cc(=O)oc2c1	6	21	1%[56.1 µM]	?	1	?
O=C(NC1CCCCCC1)c1cccs1	1	0	0%	-17%	-1	-20%
CCCCN1CC(=O)N2[C@@H]3c4cc(Br)ccc4OC[C@@H]3[C@H](C(=O)OCC)[C@]2(C)C1=O	-24	15	·	?	2	-23%
OCCCNc1ncnc2[nH]ncc12	1	11	·	5%	9	1%
Cc1cc(NC(c2ccc(Cl)cc2)c2ccc3cccnc3c2O)no1 (centres undefined)	?	89	13%	4.1µM*	-66*	4.6µM*
Cc1cc(C)n(-c2nc3ccccc3nc2N2CCC(C)CC2)n1	35	2	-13%	-17%	48	-26%
COc1ccc(C(=O)/C(C#N)=N/Nc2ccccc2[N+](=O)[O-])cc1	-19	-22	4%	2.3µM*	0	1.8µM*
CSc1ncc(CN2CCC(C(=O)Nc3cccc(-c4cscn4)c3)CC2)cn1	-7	?	1%	?	3	?
CC1C(=O)N(Cc2ccc([N+](=O)[O-])cc2)c2ccccc2N1C(=O)c1c(F)cccc1F (centres undefined)	-14	?	·	?	-16	16µM*
Cc1ccc(Nc2ncnc3c2nc2n3CCCC2)cc1F	·	·	-2%	?	·	?
COc1ccc(C(NC(=O)C2CCN(CCCOc3ccccc3)CC2)c2ccccn2)cc1 (centres undefined)	-1	-13	·	-25%	-7	-17%
COCCCN1C(=O)c2[nH]nc(-c3cc(C)ccc3O)c2C1c1ccc(F)cc1 (centres undefined)	·	·	4%	?	·	?
O=C(Nc1ccc(Cl)cn1)C1CCN(c2ncnc3c2nc2n3CCCCC2)CC1	-8	-91*	1%	?	-1	16µM*
COc1ccc(N(CC(=O)Nc2cc(C)ccc2C)S(=O)(=O)c2c(C)nn(C)c2C)cc1	-23	20	3%	?	-1	26µM*
C(=N\Nc1nncc2ccccc12)/c1ccccn1	-95*	150	8%	2.3µM*	-75*	2.9µM*
CC(C)C(=O)Nc1ncc(Cc2cccc(Cl)c2)s1	3	-72*	5%	?	2	?
CCc1ccc(-c2[nH]c3c(c2-c2sc(C)c(C(=O)OC)c2O)c(=O)[nH]c(=O)n3C)cc1	·	·	-1%	7.3µM*	·	5.8µM*
SMILES	CtBP-E1A inh	IL1B secr inh	TDP1 inh	DT40 TDP1 CPT	Six1-Eya2 blk	DT40 TDP1 no CPT
CCOC(=O)CCc1c(C)nc2c(-c3ccccc3)c(C)[nH]n2c1=O	·	·	1%	-27%	·	-26%
COc1cccc(CN(C)C(=O)/C=C/c2ccc(S(=O)(=O)N3CCCCCC3)cc2)c1	7	-58*	3%	?	-15	?
COc1cc2c(=O)n(CCCN3CCOCC3)c(=S)[nH]c2c(OC)c1OC	-1	38	8%	5.8µM*	-1	23µM*
COc1ccccc1NC(=O)CSc1oc(-c2cccs2)nc1S(=O)(=O)c1ccc(Br)cc1	·	·	3%	23µM*	·	?
Cc1cc(C)n2c(SCc3nnc(-c4cccs4)o3)nnc2n1	-16	?	7%	-3%	1	-6%
Cc1ccc(-c2csc3ncnc(N4CCN(S(=O)(=O)c5cccs5)CC4)c23)cc1	2	29	2%	?	2	21µM*
CC(=O)OC(C(=O)Nc1nncs1)c1ccccc1 (centres undefined)	1	24	·	-11%	-3	-4%
O=C1/C(=C\c2cccs2)SC(=S)N1C1CCS(=O)(=O)C1 (centres undefined)	-12	?	6%	?	-10	?
S=c1[nH]nc(Cc2ccc(Br)cc2)n1/N=C/c1ccc(Cl)cc1	-5	-63*	8%	?	-14	?
CC(=O)Nc1ccc(NC(=O)CN2CCN(c3ccccn3)CC2)cc1	17	19	·	4%	3	1%
CCOC(=O)c1c(NC(=O)c2ccc(S(=O)(=O)N3CCCC(C)C3)cc2)sc2c1CC(C)(C)NC2(C)C (centres undefined)	·	·	5%	16µM*	·	21µM*
CC(=O)Nc1ccc(NC(=O)c2c(-c3ccccc3)noc2C)cc1	·	·	·	-8%	·	-26%
Fc1ccc(-c2ccc3c(c2)C2CC3CCN2)cc1 (centres undefined)	-4	0	·	18µM*	7	23µM*
COc1cccc(OC)c1C(=O)Nc1ccc(N2CCN(C(=O)c3cccs3)CC2)cc1	-27	0	6%	-23%	0	?
CCCCCNC(=O)C1CC=CCC1C(=O)O (centres undefined)	10	28	-1%	3%	6	-8%
Cc1ccc2c(/C=C/c3c[nH]c4ccccc34)ccnc2c1C	·	·	·	-125%	·	-103%
CC(C)Oc1ccc(S(=O)(=O)N2CCOCC2)cc1NC(=O)c1nn(C)c(=O)c2ccccc12	·	-6	·	?	-1	?
CC1=C(C(=O)OC2CCCC2)C(c2ccc(Cl)cc2)CC(=O)N1 (centres undefined)	·	·	-4%[12.3 µM]	?	·	?
CNC(=S)N(Cc1cccs1)Cc1cc2cc(OC)c(OC)cc2[nH]c1=O	-11	2	8%	?	-3	18µM*
